SMILES strings stand for the structures. Results filed as inconclusive are left out. Calls of active or inactive are those of the source. The call rests on the fitted dose curve; in most records, active means well fitted cell-killing curve with a large enough effect in the repeat runs; inconclusive means weak or mixed curves, or effect the other way; inactive means flat fitted curve, though single readings scatter.

The values below come from PubChem BioAssay (Tox21).
On the % scale 0 is the no-effect control and ±100 the full control effect; potency means the concentration at half of the fitted maximal effect.

A short description of this assay: Nuclear factor erythroid 2-related factor 2/antioxidant responsive element (Nrf2/ARE) small molecule agonists: qHTS cell viability counter screen in human keratinocytes (AID 1919968). Further: nearly all actives have a fitted effect of over 55% in size. The conditions noted are these: KeratinoSens HaCaT ARE cells viability, CellTiter-Fluor, 24 h; series mostly up to 92.4 µM; activity change, negative = cytotoxicity: at the top concentration. From the text: U.S. Tox21 Program National Center for Advancing Translational Sciences [NCATS] Division of Preclinical Innovation [DPI] U.S. Environmental Protection Agency [EPA] National Institutes of Environmental Health Sciences [NIEHS] National Toxicology Program [NTP] U.S. Food and Drug Administration [FDA] Tox21 Assay Overview: Oxidative stress has been implicated in the pathogenesis of a variety of diseases ranging from cancer to neurodegeneration. The antioxidant response element (ARE) signaling pathway plays an important role in the amelioration of oxidative stress. The KeratinoSens (Givaudan, Switzerland) is an in vitro test method which quantifies luciferase induction as a measure of activation of Keap1-Nrf2-antioxidationt/electrophile response element (ARE) dependant pathway in HaCaT human keratinocytes stably transfected with a selectable plasmid. The KeratinoSens assay is a cell-based assay with a reporter cell line to detect potential skin sensitizers by their ability to induce the Nrf2/ARE-response. The activation of the report gene under culture conditions can be detected by ONE-Glo Luciferase Assay System (Promega, Madison, WI). This cell line has been used to screen the Tox21 10K compound library to identify agonists that induce oxidative stress. The cytotoxicity of the Tox21 compound library against the KS-ARE cell line was tested in parallel by measuring the cell viability using CellTiter- Fluor assay system (Promega, Madison, WI) in the same wells.
Tox21 Assay Protocol Summary: HaCaT derived cell line KeratinoSens were dispensed at 1,500 cells/5uL/well in 1536-well white wall/solid bottom plates using a Multidrop Combi (ThermoFisher Scientific, Waltham, MA) dispenser. After the assay plates were incubated at 37 C/5% CO2 for 5 h, 23 nL of compounds dissolved in DMSO, positive controls or DMSO only was transferred to the assay plate by a pintool workstation (Kalypsys, San Diego, CA). The plates were incubated at 37 C/5% CO2 for 23 h, followed by addition of 1uL/well of CellTiter-Fluor reagent into the assay plates using a Flying Reagent Dispenser (Aurora Discovery, San Diego, CA) for cell viability readout that measures cytotoxicity. After 1 h incubation at 37 C/5% CO2 the fluorescence intensity was measured using a ViewLux (PerkinElmer, Shelton, CT) plate reader.
For `Clc1ccccc1`, the “activity change, negative = cytotoxicity” value is 3.79% (inactive). The same measure, in the same setting: for `[Cl][Sn]([Cl])([Cl])[Cl]` the value was -0.533% (inactive); for `CCc1ccc(C2CCNCC2)cc1`, 9.81% [at 42.5 µM] (inactive); for `C=CC(C)(CCC=C(C)C)OC(=O)c1ccccc1N` (stereo not given), -0.102% (inactive). On the same count and under the same terms, to `CC(=O)CN(CC(C)=O)N=O` belongs 1.05% (inactive). The same measure, in the same setting: to `CC(=O)[O-].CC(=O)[O-].O.O.[Zn+2]` belongs 2.91% (inactive); to `Cc1ccc(OP(=O)(Oc2ccccc2)Oc2ccccc2)cc1`, 4.7% (inactive).

Regarding `COc1cccc(C(=O)NN(C(=O)c2cc(C)cc(C)c2)C(C)(C)C)c1C`, the “activity change, negative = cytotoxicity” value is 8.5% (inactive). As to `CCOP(=O)(N=C1SCCS1)OCC`, the “activity change, negative = cytotoxicity” value is -0.893% (inactive).

Consider `CCC(Cl)CCl` (stereo not given), for which the “activity change, negative = cytotoxicity” value was 1.31% (inactive). Take `CCCCCCCCCC[N+](C)(C)CCCCCCCCCC`: the Potency is 27.3 µM (active).

As to `CCOP(=O)(O)C(N)=O`, the “activity change, negative = cytotoxicity” value is 7.02% (inactive).

Turning to `O=C1CN=C(c2ccccc2)c2cc([N+](=O)[O-])ccc2N1`, the “activity change, negative = cytotoxicity” value is 3.66% [at 42.5 µM] (inactive). Take `Oc1cccc(Cl)c1`: the “activity change, negative = cytotoxicity” value is -2.99% (inactive).

Regarding `CCOP(=S)(OCC)SCn1nnc2ccccc2c1=O`, the “activity change, negative = cytotoxicity” value was 0.696% (inactive). On the same count and under the same terms, for `CCOC(=O)C(SP(=S)(OC)OC)c1ccccc1` (stereo not given) the value was 15.9% (inactive). `Clc1ccccc1-c1ccccc1Cl`: the Potency is 55.3 µM (active). With `CCCC(C)C1(CC)C(=O)N=C(S)NC1=O` (stereo not given), the “activity change, negative = cytotoxicity” value is 0.323% [at 42.5 µM] (inactive). Same read-out and setting: for `NC(=O)CS(=O)C(c1ccccc1)c1ccccc1` (stereo not given) the value was -2.03% [at 42.5 µM] (inactive); for `COC1=CC(=O)O[C@@H](CCc2ccccc2)C1`, 0.486% (inactive). On the same count and under the same terms, for `CN(C)[C@@H]1C(=O)C(C(N)=O)=C(O)[C@@]2(O)C(=O)C3=C(O)c4c(O)ccc(Cl)c4[C@@](C)(O)[C@H]3C[C@@H]12` the value was 7.42% (inactive); for `COP(=O)(OC)SCn1c(=O)oc2cc(Cl)cnc21`, 0.32% (inactive); for `COC(=O)COc1ccc(Cl)cc1Cl`, 1.5% (inactive).

As to `CCCCC(=O)Cl`, the “activity change, negative = cytotoxicity” value was -5.42% (inactive). As for `C[C@]12CC[C@H]3[C@@H](CCC4=CC(=O)CC[C@@H]43)[C@@H]1CC[C@@H]2OC(=O)CCC1CCCCC1`, the “activity change, negative = cytotoxicity” value was 2.04% [at 42.5 µM] (inactive). `CCOP(=S)(OCC)SCCS(=O)(=O)CC`: the “activity change, negative = cytotoxicity” value was -14.5% (inactive). As for `N#CCCSCCC#N`, the “activity change, negative = cytotoxicity” value is -2.95% (inactive). The same measure, in the same setting: to `CCCCOC(=O)c1ccccc1N` belongs -2.7% (inactive); to `C[C@@H]1CC[C@H]2[C@@H](C)C(=O)O[C@@H]3O[C@@]4(C)CC[C@@H]1[C@]32OO4`, 1.52% [at 42.5 µM] (inactive). `Cc1nnc2n1-c1sc(CCc3ccc(CC(C)C)cc3)cc1C(c1ccccc1Cl)=NC2C` (stereo not given): the Potency was 7.5 µM (active). For the compound `C#CCN1C(=O)COc2cc(F)c(N3C(=O)C4=C(CCCC4)C3=O)cc21`, the “activity change, negative = cytotoxicity” value is 0.352% (inactive).

In the case of `C=CC(=O)OCC(COC(=O)C=C)(COC(=O)C=C)COC(=O)C=C`, the Potency was 9.69 µM (active). `CC[C@]1(O)CC[C@H]2[C@@H]3CCC4=CCCC[C@@H]4[C@H]3CC[C@@]21C`: the “activity change, negative = cytotoxicity” value is -10.5% [at 42.5 µM] (inactive). Still for that read-out and setting: to `CC(Cl)C(C)Cl` (stereo not given) belongs -0.748% (inactive); to `CC(C)NCC(O)c1ccccc1Cl` (stereo not given), -2.12% [at 42.5 µM] (inactive). On the same count and under the same terms, for `Nc1nc(N)nc(N)n1` the value was 1.74% (inactive); for `NCC(CC(=O)O)c1ccc(Cl)cc1` (stereo not given), 20.7% [at 0.349 µM] (inactive); for `CC(C)(Cl)[N+](=O)[O-]`, 4.38% (inactive). The same measure, in the same setting: for `c1ccc(OCC2CO2)cc1` (stereo not given) the value was 2.63% (inactive); for `Clc1ccccc1N1CCNCC1`, -0.511% [at 42.5 µM] (inactive).
